About 7,900 targets were measured; listed, in parts, are those with a hit and a random draw of the rest. About 0.6% of all pairs of compound and target were hits.
What was measured:
Assay in all cases: log2 fold change, soluble protein after heating vs DMSO (PISA); higher = thermal stabilisation; K562 cells, 10 uM, 30 min; active = over 0.2 and 3.5 SD of the protein, either way, in both replicates (recomputed)
[1] = compound: CC[C@@H]1C(=O)N(C)c2cnc(Nc3ccc(C(=O)NC4CCN(C)CC4)cc3OC)nc2N1C1CCCC1
How it was run: (§1)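 Aliquots of K562 cells (2×10^6 cells/mL) treated with 10 μM compound for 30 min were heated for 3 min over 48°C-58°C. After pooling and extraction in PBS with 0.5% NP-40 at 4°C, soluble protein from a 21,000xg, 90 min spin was quantified by TMTpro 16plex LC-MS/MS with channel sums equalised. Thermal stability is expressed against control samples, from duplicates, as a log2 fold change.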

volasertib = compound: CC[C@@H]1C(=O)N(C)c2cnc(Nc3ccc(C(=O)N[C@H]4CC[C@H](N5CCN(CC6CC6)CC5)CC4)cc3OC)nc2N1C(C)C [volasertib]
How it was run: as §1

[2] = compound: CC[C@H](C)N1C=C(C2=C(C=C(C=C21)C3=CN=C(C=C3)N4CCNCC4)C(=O)NCC5=C(C=C(NC5=O)C)C)C
How it was run: as §1

epoxomicin = compound: CC[C@H](C)[C@@H](C(=O)N[C@@H]([C@@H](C)O)C(=O)N[C@@H](CC(C)C)C(=O)[C@]1(CO1)C)NC(=O)[C@H]([C@@H](C)CC)N(C)C(=O)C [epoxomicin]
How it was run: as §1

[3] = compound: CCn1c(C(=O)N(C2CC2)C2CC2)cc2c3c(ncn3C)c(Nc3cc(C)n(C)n3)nc21
How it was run: as §1

[4] = compound: CCn1cc(-c2ccnc3[nH]c(-c4cccc(CN(C)C)c4)cc23)c(-c2ccc(NC(=O)N(C)C)cc2)n1
How it was run: as §1

[5] = compound: CN(C)CC(=O)Nc1ccc2[nH]c(=O)c3ccccc3c2c1
How it was run: as §1

rosiglitazone = compound: CN(CCOC1=CC=C(C=C1)C[C@H]2C(=O)NC(=O)S2)C3=CC=CC=N3 (racemic) [rosiglitazone]
How it was run: as §1

[6] = compound: CN1C2=C(C3=C1C(=O)N(N=C3)CC4=CC(=CC=C4)N)SC(=C2)S(=O)C
How it was run: as §1

[7] = compound: CN1CCC(CNc2ccc3ncc(-c4cccc(OC(F)(F)F)c4)n3n2)CC1
How it was run: as §1

saracatinib = compound: CN1CCN(CCOc2cc(OC3CCOCC3)c3c(Nc4c(Cl)ccc5c4OCO5)ncnc3c2)CC1 [saracatinib]
How it was run: as §1

sotrastaurin = compound: CN1CCN(c2nc(C3=C(c4c[nH]c5ccccc45)C(=O)NC3=O)c3ccccc3n2)CC1 [sotrastaurin]
How it was run: as §1

alvocidib = compound: CN1CC[C@H](c2c(O)cc(O)c3c(=O)cc(-c4ccccc4Cl)oc23)[C@H](O)C1 [alvocidib]
How it was run: as §1

Tubastatin A = compound: CN1CCc2c(c3ccccc3n2Cc2ccc(C(=O)NO)cc2)C1 [Tubastatin A]
How it was run: as §1

[8] = compound: CNC(=O)C1=CC=CC=C1NC2=NC(=NC=C2Cl)NC3=C(C=C(C=C3)N4CCOCC4)OC
How it was run: as §1

defactinib = compound: CNC(=O)c1ccc(Nc2ncc(C(F)(F)F)c(NCc3nccnc3N(C)S(C)(=O)=O)n2)cc1 [defactinib]
How it was run: as §1

rucaparib = compound: CNCc1ccc(-c2[nH]c3cc(F)cc4c3c2CCNC4=O)cc1 [rucaparib]
How it was run: as §1

[9] = compound: CNc1nc(-c2ccc3c(N)n[nH]c3c2)cc(N2C[C@@H](C(=O)NC3CCCCC3)CC[C@H]2C)n1
How it was run: as §1

encorafenib = compound: COC(=O)N[C@@H](C)CNc1nccc(-c2cn(C(C)C)nc2-c2cc(Cl)cc(NS(C)(=O)=O)c2F)n1 [encorafenib]
How it was run: as §1

[10] = compound: COC(=O)[C@H](CCSC)NC(=O)C1=C(C=C(C=C1)NC[C@H](CS)N)C2=CC=CC=C2
How it was run: as §1

Measured: log2 fold change

VAMP7 (UniProt P51809)
Sequence of UniProt P51809 (P51809 whole entry, looked up): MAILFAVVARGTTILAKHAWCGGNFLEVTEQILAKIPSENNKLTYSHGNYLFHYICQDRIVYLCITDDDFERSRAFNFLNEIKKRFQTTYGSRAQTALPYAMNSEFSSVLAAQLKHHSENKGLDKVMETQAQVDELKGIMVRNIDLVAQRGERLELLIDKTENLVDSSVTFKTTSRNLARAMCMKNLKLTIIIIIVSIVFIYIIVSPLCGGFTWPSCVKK
inactive: [1] -0.057 | volasertib -0.019 | [2] 0.009 | epoxomicin 0.045 | [3] 0.012 | [4] -0.026 | [5] 0.014 | rosiglitazone -0.022 | [6] -0.07 | [7] -0.181 | saracatinib 0.029 | sotrastaurin 0.012 | alvocidib -0.019 | Tubastatin A -0.001 | [8] 0.03 | defactinib -0.028 | rucaparib -0.027 | [9] -0.022 | encorafenib 0.029 | [10] -0.011

UBE2E3 (UniProt Q969T4)
Sequence of UniProt Q969T4 (Q969T4 whole entry, looked up): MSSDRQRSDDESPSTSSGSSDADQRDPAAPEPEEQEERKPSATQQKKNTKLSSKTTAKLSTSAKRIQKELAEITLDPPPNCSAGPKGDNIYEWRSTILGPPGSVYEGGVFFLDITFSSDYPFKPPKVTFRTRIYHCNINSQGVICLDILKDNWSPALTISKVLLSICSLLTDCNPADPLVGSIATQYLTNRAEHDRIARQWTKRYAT
inactive: [1] -0.124 | [2] -0.008 | epoxomicin -0.052 | [3] 0.051 | [4] -0.11 | [5] 0.022 | rosiglitazone 0.059 | [6] -0.005 | [7] -0.24 | saracatinib -0.03 | sotrastaurin -0.044 | alvocidib -0.085 | Tubastatin A -0.074 | [8] 0.067 | defactinib -0.162 | rucaparib -0.014 | [9] -0.022 | encorafenib 0.017 | [10] -0.067
active: volasertib -0.377

WDR18 (UniProt Q9BV38)
Sequence of UniProt Q9BV38 (Q9BV38 whole entry, looked up): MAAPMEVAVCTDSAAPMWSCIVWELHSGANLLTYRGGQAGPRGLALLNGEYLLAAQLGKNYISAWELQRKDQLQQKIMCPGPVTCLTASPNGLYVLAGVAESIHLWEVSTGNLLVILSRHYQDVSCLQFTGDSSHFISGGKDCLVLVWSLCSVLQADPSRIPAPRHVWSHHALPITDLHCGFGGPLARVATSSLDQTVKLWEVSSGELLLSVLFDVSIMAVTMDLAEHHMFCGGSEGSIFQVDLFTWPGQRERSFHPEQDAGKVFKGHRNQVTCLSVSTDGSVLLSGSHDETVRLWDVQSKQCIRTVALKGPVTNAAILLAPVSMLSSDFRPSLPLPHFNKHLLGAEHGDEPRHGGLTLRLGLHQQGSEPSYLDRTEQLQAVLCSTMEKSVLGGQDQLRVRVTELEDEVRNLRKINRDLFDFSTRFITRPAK
inactive: [1] 0.034 | volasertib -0.1 | [2] 0.022 | epoxomicin 0.016 | [3] 0.039 | [4] -0.026 | [5] -0.017 | rosiglitazone 0.007 | [6] 0.018 | [7] -0.002 | saracatinib 0.057 | sotrastaurin -0.001 | alvocidib -0.027 | Tubastatin A 0.008 | [8] -0.032 | defactinib -0.051 | rucaparib -0.009 | [9] -0.038 | encorafenib 0.001 | [10] 0.003

TTC4 (UniProt O95801)
Sequence of UniProt O95801 (O95801 whole entry, looked up): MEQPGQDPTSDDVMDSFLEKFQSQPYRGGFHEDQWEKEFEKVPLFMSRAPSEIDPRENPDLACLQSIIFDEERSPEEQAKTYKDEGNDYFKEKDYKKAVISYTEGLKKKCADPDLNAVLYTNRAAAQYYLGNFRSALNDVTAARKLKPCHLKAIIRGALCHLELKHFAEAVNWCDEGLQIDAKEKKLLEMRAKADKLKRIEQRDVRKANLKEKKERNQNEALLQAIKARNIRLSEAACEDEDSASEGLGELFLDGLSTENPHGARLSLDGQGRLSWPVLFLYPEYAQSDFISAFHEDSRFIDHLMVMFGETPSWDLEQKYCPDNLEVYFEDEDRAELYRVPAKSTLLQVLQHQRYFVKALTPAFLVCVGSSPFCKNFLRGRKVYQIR
inactive: [1] -0.173 | [2] 0.103 | epoxomicin 0.054 | [3] -0.025 | [4] -0.039 | [5] 0.061 | rosiglitazone 0.052 | [6] -0.02 | [7] -0.11 | saracatinib -0.09 | sotrastaurin -0.11 | alvocidib -0.146 | Tubastatin A 0.055 | [8] 0.078 | defactinib -0.169 | rucaparib 0.04 | [9] 0.051 | encorafenib 0.049 | [10] -0.055
active: volasertib -0.316

TXN2 (UniProt Q99757)
Sequence of UniProt Q99757 (Q99757 whole entry, looked up): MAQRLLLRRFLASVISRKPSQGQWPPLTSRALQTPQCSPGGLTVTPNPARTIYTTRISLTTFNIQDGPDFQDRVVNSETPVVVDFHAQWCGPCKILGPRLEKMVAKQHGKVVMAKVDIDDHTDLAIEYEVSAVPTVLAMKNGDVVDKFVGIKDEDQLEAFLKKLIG
inactive: [1] -0.037 | volasertib 0.051 | [2] -0.029 | epoxomicin 0.082 | [3] -0.038 | [4] -0.089 | [5] -0.096 | rosiglitazone -0.027 | [6] 0.03 | [7] 0.083 | saracatinib 0.004 | sotrastaurin 0.04 | alvocidib -0.058 | Tubastatin A 0.004 | [8] 0.17 | defactinib 0.031 | rucaparib -0.003 | [9] -0.034 | encorafenib 0.001 | [10] 0.068

TMEM9 (UniProt Q9P0T7)
Sequence of UniProt Q9P0T7 (Q9P0T7 whole entry, looked up): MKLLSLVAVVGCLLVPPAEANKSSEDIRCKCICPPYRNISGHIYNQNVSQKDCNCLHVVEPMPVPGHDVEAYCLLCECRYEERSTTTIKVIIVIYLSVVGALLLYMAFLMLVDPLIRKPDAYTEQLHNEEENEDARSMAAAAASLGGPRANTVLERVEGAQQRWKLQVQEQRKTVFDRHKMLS
inactive: [1] -0.112 | volasertib -0.07 | [2] -0.05 | [3] -0.018 | [4] 0.015 | [5] 0.004 | rosiglitazone -0.157 | [6] -0.015 | [7] -0.007 | saracatinib 0.051 | sotrastaurin -0.025 | alvocidib -0.068 | Tubastatin A 0.016 | [8] 0.004 | defactinib -0.014 | rucaparib 0.003 | [9] 0.033 | encorafenib 0.033 | [10] 0.004
active: epoxomicin 0.296

TRAPPC2L (UniProt Q9UL33)
Sequence of UniProt Q9UL33 (Q9UL33 whole entry, looked up): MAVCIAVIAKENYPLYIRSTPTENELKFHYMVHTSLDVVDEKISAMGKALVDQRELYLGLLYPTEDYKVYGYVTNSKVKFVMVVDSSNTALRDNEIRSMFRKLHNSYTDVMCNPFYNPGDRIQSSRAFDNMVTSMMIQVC
inactive: [1] -0.109 | volasertib -0.065 | [2] 0.008 | epoxomicin 0.06 | [3] -0.076 | [4] -0.042 | [5] 0.128 | rosiglitazone 0.053 | [6] 0.007 | [7] 0.001 | saracatinib -0.07 | sotrastaurin -0.101 | alvocidib -0.015 | Tubastatin A 0.011 | defactinib -0.032 | rucaparib 0.03 | [9] -0.026 | encorafenib 0.012 | [10] -0.042
active: [8] -0.376

TP53BP1 isoform 2 (UniProt Q12888)
inactive: [1] -0.024 | volasertib -0.072 | [2] 0.021 | epoxomicin 0 | [3] -0.01 | [4] 0 | [5] 0.008 | rosiglitazone -0.018 | [6] 0.052 | [7] 0.025 | saracatinib 0.01 | sotrastaurin -0.112 | alvocidib -0.081 | Tubastatin A 0.116 | [8] 0.061 | defactinib -0.073 | rucaparib 0.025 | [9] -0.022 | encorafenib 0.059 | [10] 0.036

TSEN2 (UniProt Q8NCE0)
Sequence of UniProt Q8NCE0 (Q8NCE0 whole entry, looked up): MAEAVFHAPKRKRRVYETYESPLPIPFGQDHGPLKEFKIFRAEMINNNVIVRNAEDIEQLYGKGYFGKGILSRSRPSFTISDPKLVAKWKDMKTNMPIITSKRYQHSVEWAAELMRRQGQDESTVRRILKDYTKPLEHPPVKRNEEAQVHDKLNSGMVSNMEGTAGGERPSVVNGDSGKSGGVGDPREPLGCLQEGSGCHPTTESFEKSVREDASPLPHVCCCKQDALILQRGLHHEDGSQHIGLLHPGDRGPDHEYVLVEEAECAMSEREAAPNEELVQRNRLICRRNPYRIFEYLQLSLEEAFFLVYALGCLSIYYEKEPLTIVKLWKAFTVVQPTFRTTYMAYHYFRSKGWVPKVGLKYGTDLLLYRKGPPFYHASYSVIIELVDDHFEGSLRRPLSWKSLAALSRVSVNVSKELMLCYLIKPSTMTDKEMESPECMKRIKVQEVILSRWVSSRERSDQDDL
inactive: [1] -0.019 | volasertib -0.146 | [2] 0.053 | epoxomicin 0.078 | [3] -0.021 | [4] -0.082 | [5] 0.086 | rosiglitazone 0.077 | [6] -0.04 | [7] 0.034 | saracatinib -0.014 | sotrastaurin -0.186 | alvocidib -0.044 | Tubastatin A -0.024 | [8] -0.042 | defactinib -0.009 | rucaparib 0.007 | [9] -0.005 | encorafenib -0.068 | [10] -0.049

TMEM214 (UniProt Q6NUQ4)
active: volasertib -0.246
inactive: [1] -0.023 | [2] 0.075 | epoxomicin 0.032 | [3] -0.056 | [4] -0.023 | [5] 0.008 | rosiglitazone 0.046 | [6] 0.004 | [7] 0.148 | saracatinib -0.04 | sotrastaurin 0.068 | alvocidib 0.009 | Tubastatin A 0.062 | [8] -0.002 | defactinib -0.04 | rucaparib 0.121 | [9] 0.03 | encorafenib 0.041 | [10] -0.039

TXNL1 (UniProt O43396)
Sequence of UniProt O43396 (O43396 whole entry, looked up): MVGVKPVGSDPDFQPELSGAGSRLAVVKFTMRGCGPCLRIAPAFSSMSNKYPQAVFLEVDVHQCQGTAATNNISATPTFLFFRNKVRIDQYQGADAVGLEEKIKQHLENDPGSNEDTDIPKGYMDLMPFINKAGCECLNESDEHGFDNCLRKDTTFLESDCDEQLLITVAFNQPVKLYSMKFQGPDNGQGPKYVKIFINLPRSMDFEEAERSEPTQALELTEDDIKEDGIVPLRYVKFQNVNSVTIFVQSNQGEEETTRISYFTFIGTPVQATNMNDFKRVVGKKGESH
active: epoxomicin 0.295
inactive: [1] -0.104 | volasertib -0.163 | [2] 0.044 | [3] -0.018 | [4] -0.031 | [5] 0.027 | rosiglitazone 0.01 | [6] -0.018 | [7] 0.011 | saracatinib -0.008 | sotrastaurin -0.068 | alvocidib -0.1 | Tubastatin A 0.215 | [8] 0.034 | defactinib -0.085 | rucaparib 0.019 | [9] 0.024 | encorafenib 0.062 | [10] -0.045

WDHD1 (UniProt O75717)
Sequence of UniProt O75717 (O75717 whole entry, looked up): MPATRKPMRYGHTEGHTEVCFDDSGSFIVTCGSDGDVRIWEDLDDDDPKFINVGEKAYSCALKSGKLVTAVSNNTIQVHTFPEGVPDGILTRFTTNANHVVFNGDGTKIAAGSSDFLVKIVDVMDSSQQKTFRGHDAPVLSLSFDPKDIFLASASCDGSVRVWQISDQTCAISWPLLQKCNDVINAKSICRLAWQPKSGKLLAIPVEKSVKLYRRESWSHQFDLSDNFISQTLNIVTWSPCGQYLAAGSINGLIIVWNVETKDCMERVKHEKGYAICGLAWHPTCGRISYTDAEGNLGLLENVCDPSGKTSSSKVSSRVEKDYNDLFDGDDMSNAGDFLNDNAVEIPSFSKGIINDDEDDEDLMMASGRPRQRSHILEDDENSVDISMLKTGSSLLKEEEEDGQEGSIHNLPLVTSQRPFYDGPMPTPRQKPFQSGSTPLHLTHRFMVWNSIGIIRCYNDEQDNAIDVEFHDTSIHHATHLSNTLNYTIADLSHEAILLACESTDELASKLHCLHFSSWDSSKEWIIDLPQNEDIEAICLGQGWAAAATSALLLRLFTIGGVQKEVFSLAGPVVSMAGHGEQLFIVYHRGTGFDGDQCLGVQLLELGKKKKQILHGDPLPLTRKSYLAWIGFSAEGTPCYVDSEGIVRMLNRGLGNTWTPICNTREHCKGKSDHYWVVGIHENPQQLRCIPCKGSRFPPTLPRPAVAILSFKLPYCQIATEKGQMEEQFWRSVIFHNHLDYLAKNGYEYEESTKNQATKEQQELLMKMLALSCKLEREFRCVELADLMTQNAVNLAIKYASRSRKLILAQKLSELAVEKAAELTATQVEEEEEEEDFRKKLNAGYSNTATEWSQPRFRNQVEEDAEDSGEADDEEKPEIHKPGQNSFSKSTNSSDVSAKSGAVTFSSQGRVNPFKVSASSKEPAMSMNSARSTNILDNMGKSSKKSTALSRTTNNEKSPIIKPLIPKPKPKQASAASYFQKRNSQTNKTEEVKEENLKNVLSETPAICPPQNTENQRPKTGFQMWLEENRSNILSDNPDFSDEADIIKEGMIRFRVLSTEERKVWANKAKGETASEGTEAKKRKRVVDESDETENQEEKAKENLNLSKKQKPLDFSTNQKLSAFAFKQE
active: volasertib -0.458
inactive: [1] -0.209 | [2] 0.079 | epoxomicin 0.071 | [3] -0.018 | [4] -0.033 | [5] 0.051 | rosiglitazone 0.072 | [6] -0.063 | [7] -0.118 | saracatinib -0.027 | sotrastaurin -0.067 | alvocidib -0.135 | Tubastatin A 0.079 | [8] 0.075 | defactinib -0.201 | rucaparib -0.06 | [9] 0 | encorafenib 0.119 | [10] -0.022

TRMT61A (UniProt Q96FX7)
Sequence of UniProt Q96FX7 (Q96FX7 whole entry, looked up): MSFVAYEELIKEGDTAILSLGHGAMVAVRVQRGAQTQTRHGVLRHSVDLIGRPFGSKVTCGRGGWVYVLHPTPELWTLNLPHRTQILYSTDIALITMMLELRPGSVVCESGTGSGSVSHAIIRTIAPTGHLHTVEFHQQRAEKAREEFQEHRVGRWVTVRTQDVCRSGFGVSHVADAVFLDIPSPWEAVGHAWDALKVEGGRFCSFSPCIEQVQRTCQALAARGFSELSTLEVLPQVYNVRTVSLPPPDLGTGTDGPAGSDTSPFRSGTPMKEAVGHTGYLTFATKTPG
inactive: [1] 0.044 | volasertib 0.161 | [2] 0.022 | epoxomicin -0.061 | [3] 0.028 | [4] 0.043 | [5] -0.098 | rosiglitazone -0.105 | [6] 0.099 | [7] -0.001 | saracatinib -0.018 | sotrastaurin -0.002 | alvocidib 0.134 | Tubastatin A 0.08 | [8] -0.038 | defactinib 0.138 | rucaparib 0.286 | [9] 0.02 | encorafenib -0.03 | [10] 0.039

VWA8 (UniProt A3KMH1)
inactive: [1] -0.027 | volasertib -0.071 | [2] 0.048 | epoxomicin -0.005 | [3] 0.002 | [4] -0.094 | [5] 0.056 | rosiglitazone 0.024 | [6] -0.01 | [7] -0.034 | saracatinib -0.012 | sotrastaurin -0.003 | alvocidib -0.046 | Tubastatin A 0.072 | [8] 0.006 | defactinib -0.017 | rucaparib 0.008 | [9] -0.013 | encorafenib 0.003 | [10] -0.049

TUBA4A (UniProt P68366)
Sequence of UniProt P68366 (P68366 whole entry, looked up): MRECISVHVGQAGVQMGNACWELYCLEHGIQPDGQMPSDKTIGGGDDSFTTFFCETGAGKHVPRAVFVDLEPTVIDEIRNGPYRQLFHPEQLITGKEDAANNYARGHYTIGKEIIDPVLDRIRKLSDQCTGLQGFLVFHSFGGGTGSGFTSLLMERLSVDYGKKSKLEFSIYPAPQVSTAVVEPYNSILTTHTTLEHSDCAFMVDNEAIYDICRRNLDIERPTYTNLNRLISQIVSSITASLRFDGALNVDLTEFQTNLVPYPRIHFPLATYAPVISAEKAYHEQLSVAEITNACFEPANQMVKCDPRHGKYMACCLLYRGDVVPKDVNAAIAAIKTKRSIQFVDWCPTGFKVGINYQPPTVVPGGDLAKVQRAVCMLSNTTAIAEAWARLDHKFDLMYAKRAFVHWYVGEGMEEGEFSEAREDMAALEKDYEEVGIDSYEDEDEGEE
inactive: [1] -0.024 | volasertib -0.01 | [2] 0.007 | epoxomicin 0.055 | [3] -0.002 | [4] -0.064 | [5] -0.013 | rosiglitazone 0.023 | [6] -0.168 | saracatinib 0.045 | sotrastaurin -0.012 | alvocidib -0.048 | Tubastatin A -0.051 | [8] -0.039 | defactinib -0.024 | rucaparib -0.046 | [9] 0.038 | encorafenib -0.012 | [10] 0.013
active: [7] -0.261

TOM1L1 (UniProt O75674)
Sequence of UniProt O75674 (O75674 whole entry, looked up): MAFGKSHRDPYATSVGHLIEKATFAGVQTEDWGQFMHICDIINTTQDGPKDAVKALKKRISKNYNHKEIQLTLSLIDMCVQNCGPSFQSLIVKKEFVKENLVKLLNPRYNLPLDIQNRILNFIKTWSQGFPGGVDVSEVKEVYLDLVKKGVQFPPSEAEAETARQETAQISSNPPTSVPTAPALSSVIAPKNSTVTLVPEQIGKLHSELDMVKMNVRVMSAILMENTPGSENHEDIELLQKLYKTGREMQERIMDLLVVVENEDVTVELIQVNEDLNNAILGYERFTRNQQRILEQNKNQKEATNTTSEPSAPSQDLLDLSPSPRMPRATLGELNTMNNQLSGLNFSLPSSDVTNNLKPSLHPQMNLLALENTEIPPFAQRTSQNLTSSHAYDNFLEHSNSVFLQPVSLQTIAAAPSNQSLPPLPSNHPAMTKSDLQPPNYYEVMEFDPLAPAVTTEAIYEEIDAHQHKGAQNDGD
active: [7] 0.385
inactive: [1] 0.072 | volasertib -0.052 | [2] 0.027 | epoxomicin 0.013 | [3] -0.023 | [4] -0.004 | [5] 0.043 | rosiglitazone 0.062 | [6] -0.053 | saracatinib -0.003 | sotrastaurin 0.019 | alvocidib -0.046 | Tubastatin A -0.066 | [8] -0.043 | defactinib -0.042 | rucaparib -0.02 | [9] -0.026 | encorafenib -0.042 | [10] -0.041

Reference: the supplement of paper PMC10849652
